JMJD2A Tudor inh – qHTS Assay for Inhibitors of JMJD2A-Tudor Domain. AlphaScreen JMJD2A-Tudor / H3K4me3 peptide binding. Potency, µM (titrated, usually from 114 µM), inactives show top-dose activity change, negative = inhibition, most hits filed as inhibitors. 390,000 compounds, 4.4% hits; note: % is set by controls: 0 for no effect and ±100 for the full control effect; nearly all actives have a fitted effect of over 50% in size
Sfp inh – qHTS Assay for Inhibitors of Bacillus subtilis Sfp phosphopantetheinyl transferase (PPTase); 310,000 compounds, 3.5% hits; Biochemical Sfp PPTase activity, qHTS; 4'-phosphopantetheinyl transferase ffp (Bacillus subtilis), Q9F4F7; Potency, µM, for inactives: largest response in the series, negative = inhibition, hits mostly inhibitors;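 note: the enzyme is Sfp with the accession as filed and its product quenches rhodamine fluorescence; 0% = enzyme reaction without inhibitor and -100% = no enzyme wells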
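Sfp 15 nM + cpd, 15 min RT; start w/ rhodamine-CoA 5 uM, BHQ-2-YbbR 12.5 uM (final); 50 mM Hepes pH 7.6, 10 mM MgCl2, 0.01% NP-40, 0.01% BSA; read 525/598 nm at 0 and 30 min.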
G9a block – qHTS Assay for Inhibitors of Histone Lysine Methyltransferase G9a | Histone-lysine N-methyltransferase EHMT2 (Homo sapiens), Q96KQ7 | Potency, µM (doses to about 102 µM), for the others: at the top dose activity, negative = inhibition, usual class: inhibitors | G9a H3K9 monomethylation, AlphaScreen, 2 h | 350,000 compounds, 8.8% hits | AID 504332, 2011; note: % is set by controls: 0 for no effect and ±100 for the full control effect; nearly all actives have a fitted effect of over 75% in size
Target sequence (Q96KQ7 913-1193 limits assumed): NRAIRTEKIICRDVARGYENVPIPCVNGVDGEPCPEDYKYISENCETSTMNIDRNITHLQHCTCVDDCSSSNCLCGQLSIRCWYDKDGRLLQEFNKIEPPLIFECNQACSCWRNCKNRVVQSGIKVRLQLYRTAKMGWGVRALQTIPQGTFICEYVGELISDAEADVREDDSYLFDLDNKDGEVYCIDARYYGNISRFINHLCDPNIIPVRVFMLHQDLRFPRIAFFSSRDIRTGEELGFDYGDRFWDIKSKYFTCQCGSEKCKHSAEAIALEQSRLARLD
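G9a (20 nM) preincubated 15 min RT with compounds, then 500 nM biotinylated H3K9 peptide and 20 uM SAM added; 2 h RT reaction. Monomethyl-H3K9 product detected by AlphaScreen with anti-H3K9me1 antibody, streptavidin donor and anti-rabbit IgG acceptor beads.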
BAZ2B inh – qHTS Assay for Inhibitors of BAZ2B; 360,000 compounds, 4.4% hits; AlphaScreen BAZ2B-H3K14Ac peptide displacement; AID 504333, 2011; Potency, µM (top dose mostly 114 µM), for the others: at the highest dose activity change, negative = inhibition, actives largely listed as inhibitors; note: % is set by controls: 0 for no effect and ±100 for the full control effect; nearly all actives have a fitted effect of over 60% in size
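Multi-concentration screen (max 110 uM) measuring displacement of acetylated histone H3 peptide from BAZ2B by AlphaScreen, using 50 nM protein, 50 nM peptide and 10 ug/mL streptavidin donor plus Ni-chelate acceptor beads.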
12-LOX inh – Primary qHTS assay for inhibitors of human arachidonate 12S-lipoxygenase (ALOX12): Round 2. Polyunsaturated fatty acid lipoxygenase ALOX12 (Homo sapiens), P18054. purified 12hLO, xylenol orange hydroperoxide absorbance. Potency, µM (titrated, usually from 108 µM), for the others: at the highest dose activity change, negative = inhibition, most hits filed as inhibitors. 580,000 compounds, 1.1% hits; note: % is set by controls: 0 for no effect and ±100 for the full control effect
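Purified human 12hLO (150 nM final) in 25 mM Hepes, 0.01% Triton X-100, pH 7.0 was preincubated 15 min at room temperature with compound. Then 40 uM arachidonic acid was added, 30 min. Hydroperoxide was read by Fe-XO absorbance ratio 573/405 nm.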
HP1b binding inh – HTS for Inhibitors of HP1-beta Chromodomain Interactions with Methylated Histone Tails. 390,000 compounds, 0.56% hits. Potency, µM (series often up to 114 µM), for the others: at the highest dose activity change, negative = inhibition, hits mostly inhibitors. AlphaScreen HP1-beta / biotin-H3K9me3 peptide binding. Chromobox protein homolog 1 (Homo sapiens), P83916; note: nearly all actives have a fitted effect of over 70% in size
Target sequence (P83916 whole entry, looked up): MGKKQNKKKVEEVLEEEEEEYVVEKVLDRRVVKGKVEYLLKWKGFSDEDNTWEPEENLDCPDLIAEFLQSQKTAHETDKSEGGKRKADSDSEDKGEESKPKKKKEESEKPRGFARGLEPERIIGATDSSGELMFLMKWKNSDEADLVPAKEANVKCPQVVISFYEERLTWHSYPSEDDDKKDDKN
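Compound inhibition of the preformed complex between 50 nM HP1-beta and 50 nM biotinylated H3K9me3 peptide was read by AlphaScreen. Buffer was PBS pH 7.4 with 0.01% Tween-20. Incubations ran 30 min at room temperature, with 10 ug/mL donor/acceptor beads.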
Numbers without * were called inactive; u = inconclusive; x = no result given; [ ] = dose if it differs, or a comment. The list is not random: actives were taken first. Their share in the collection is about 8.7%. Calls come from the whole dose curve; as a rule, active = well fitted curve in the direction sought with a large enough effect; inconclusive = small, poorly fitted or top-dose-only effect, or another doubt; inactive = no such curve, though single readings can be large; an effect the other way counts as inactive or inconclusive. Potency is the fitted concentration of half-maximal effect.

SMILES | JMJD2A Tudor inh | Sfp inh | G9a block | BAZ2B inh | 12-LOX inh | HP1b binding inh
COc1ccc2c(c1)O[C@H](c1ccc3c(c1)OCO3)[C@@H](OC(=O)NCc1ccco1)C2=O | x | 89µM* | x | x | x | x
Cn1c(=O)[nH]c(=O)c2c1nc(N1CCN(CCO)CC1)n2Cc1ccccc1F | x | x | x | x | 8% | x
Cn1c(SCC(=O)Nc2ccc(Cl)cc2F)nnc1-c1ccco1 | -13% | 10% | 45µM* | -12% | -7% | -14%
CCC(C)c1ccc(S(=O)(=O)N2CCN(C(=O)c3n[nH]c(=O)c4ccccc34)CC2)cc1 (centres undefined) | x | x | x | x | -28% | x
CCOc1ccc(NC(=O)CN(C)C(=O)c2ccc3nc(CC)c(CC)nc3c2)cc1OCC | -19% | x | 50µM* | 0% | u | 17%
O=C(NN=Cc1ccc(F)cc1)c1cccc(S(=O)(=O)N2CCCC2)c1 | -12% | x | x | x | 16µM* | 15%
CO/N=C(\N)c1nonc1N | -8% | 20% | 15% | 3% | 0% | 32%
O=C1OC(NC(=O)c2ccccc2)C(n2cc(CO)nn2)=C1Cl (centres undefined) | 89µM* | 4µM* | u | u | 5% | u
O=C(COC(=O)/C=C/c1ccco1)Nc1ncc(C(F)(F)F)cc1Cl | 35µM* | 40µM* | 22µM* | 45µM* | u | 50µM*
COc1ccccc1N1CCN(/N=C/c2ccc(OC)c(OC)c2OC)CC1 | u | 9% | 35µM* | 32µM* | 0% | -2%
COc1ccc(NC(=O)C2CC(c3ccccc3O)=NO2)cc1OC (centres undefined) | -12% | 19% | 45µM* | 3% | -3% | 32%
CCOc1ccc(C2C(C(=O)/C=C/c3ccco3)=C(O)C(=O)N2CCN2CCOCC2)cc1OC (centres undefined) | u | 56µM* | 45µM* | x | u | 19%
C#CCOC(=O)CCCNc1ccc([N+](=O)[O-])cc1[N+](=O)[O-] | 56µM* | 7% | -23%[59 µM] | 50µM* | -15% | -22%
CCOc1ccccc1NC(=O)NCCN1CCCCC1 | -11% | 16% | 13% | -3% | 0% | 16%
Cc1cccc(C)c1NC(=S)N/N=C1\CC2CC=CC12 (centres undefined) | -34% | u | 13µM* | -27% | 0% | u
O=C(CN1CCN(c2ccccc2O)CC1)Nc1ccnn1Cc1cccc(Cl)c1 | x | x | x | x | 5% | x
Fc1ccc(-c2noc([C@@H]3CCCN3Cc3ccccc3F)n2)nc1 | x | x | x | x | 0%[176 µM] | x
COc1ccc(S(=O)(=O)NCc2ccccn2)cc1NC(=O)c1ccc(Cl)cc1 | 3.5µM* | x | -3% | -7% | -11% | -24%
Cc1ccc(C)c(-c2csc(NC(=O)c3cc(C)no3)n2)c1 | x | x | x | x | -20% | x
O=C(c1ccc(Cl)cc1)C(CN1CCCCCC1)c1ccccc1 (centres undefined) | x | x | x | x | -14% | x
CCS(=O)(=O)Nc1cccc(C2=NN(S(=O)(=O)c3ccc(F)cc3)C(c3cccs3)C2)c1 (centres undefined) | -14% | 7% | -29%[59 µM] | -11% | 8% | 31%
O=[N+]([O-])c1ccc(N/N=C/c2cccc(O)c2O)c(S(=O)(=O)N2CCOCC2)c1 | -21% | -6% | 35µM* | u | u | 1%
COCCn1nnnc1CN1CCN(C(=O)c2ccco2)CC1 | -7% | 0% | 17% | 1% | -11% | 1%
CC(C)(C)C1CCC(=NNc2nc3ccccc3[nH]2)CC1 (centres undefined) | -28% | -9% | 40µM* | u | -13% | 27%

Source: PubChem BioAssay (National Center for Advancing Translational Sciences (NCATS))
